Some test systems named below: SK-MEL-2 melanoma; EKVX NSCLC; SN12C renal; UO-31 renal; TK-10 renal; ACHN renal; CAKI-1 renal; A498 renal; CCRF-CEM leukemia; MOLT-4 leukemia; SR leukemia; RPMI-8226 leukemia; OVCAR-8 ovarian; OVCAR-5 ovarian; OVCAR-4 ovarian; SK-OV-3 ovarian; IGROV1 ovarian; OVCAR-3 ovarian; HS 578T breast; NCI/ADR-RES ovarian.
Holding throughout (experiment): NCI-60 one-dose screen, 48 h (100 = growth as untreated, 0 = no growth, -100 = all killed)
Holding throughout (details): 10 µM unless noted

About 83,000 compounds went through this panel and 20% of them were active in at least one assay; those are over-represented in the sample as a whole.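 Step 1: grow cells in 96-well plates. Step 2: add test compound at a single concentration. Step 3: incubate 48 h. Step 4: record percent growth.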 Values without a mark were called inactive. Active and inactive are the calls of the source. How the source made its calls: active means growth percent below 10; inactive means the rest.

Consider `C/C(=N\Nc1ccc(C(=O)O)cc1)c1cnn(-c2cc(=O)[nH]c3ccc(C)cc23)c1C`, for which the growth in the assay with SK-MEL-2 melanoma is 106%; in the assay on EKVX NSCLC, 93%; with SN12C renal, 92.6%; in the assay on UO-31 renal it was 67.9%; in the assay with TK-10 renal it was 104%; in the assay with ACHN renal, 99.4%. The growth in the assay with CAKI-1 renal is 89.7%; in the assay with A498 renal, 108%; in the assay with CCRF-CEM leukemia, 93%; in the assay with MOLT-4 leukemia it was 97.8%; with SR leukemia, 88.6%; with RPMI-8226 leukemia, 85.1%. Also, the growth was 104% in the assay on OVCAR-8 ovarian; 99.2% with OVCAR-5 ovarian; 94.6% in the assay on OVCAR-4 ovarian; 94.3% with SK-OV-3 ovarian; 112% in the assay on IGROV1 ovarian; 98.9% in the assay with OVCAR-3 ovarian. Moreover, the figures for the growth with HS 578T breast and in the assay with NCI/ADR-RES ovarian were 92.5% and 101%, respectively.

`CCOC(=O)/C(F)=C/C1CC1C(c1ccccc1)c1ccccc1` (stereo not given): the growth was 86.3% in the assay with SK-MEL-2 melanoma; 86.5% in the assay with EKVX NSCLC; 98.8% in the assay with SN12C renal; 70.2% with UO-31 renal; 101% in the assay with TK-10 renal; 98.9% in the assay on ACHN renal. Also, the growth is 65.6% in the assay with CAKI-1 renal; 87.9% in the assay on A498 renal; 85.4% with CCRF-CEM leukemia; 76.8% in the assay with MOLT-4 leukemia; 63.3% in the assay with SR leukemia; 69.5% in the assay on RPMI-8226 leukemia. In addition, the growth was 105% in the assay on OVCAR-8 ovarian; 102% with OVCAR-5 ovarian; 87.3% with OVCAR-4 ovarian; 148% in the assay on SK-OV-3 ovarian; 90.8% in the assay on IGROV1 ovarian; 81.3% with HS 578T breast. Besides, in the assay with NCI/ADR-RES ovarian, the growth was 89.4%.

`N#Cc1cc(-c2ccnc(Nc3ccc(N4CCN(C5COC5)CC4)cc3)n2)ccc1N1CCCC1`: the growth with SK-MEL-2 melanoma was 84.5%; in the assay on EKVX NSCLC it was 90.9%; in the assay on SN12C renal, 52.1%; with UO-31 renal, 30.5%; in the assay on TK-10 renal, 66.9%; in the assay on ACHN renal, 50.3%. In addition, the growth with CAKI-1 renal was 18.1%; in the assay with A498 renal, 71.2%; with CCRF-CEM leukemia it was 43.4%; in the assay on MOLT-4 leukemia, 40.4%; in the assay with SR leukemia it was 23%; in the assay with RPMI-8226 leukemia, 36.6%. Further, the growth was 79.5% with OVCAR-8 ovarian; 93.5% in the assay with OVCAR-5 ovarian; 43.9% in the assay with OVCAR-4 ovarian; 52.8% in the assay on SK-OV-3 ovarian; 94.5% in the assay with OVCAR-3 ovarian; 21.6% in the assay with HS 578T breast. Also, the growth in the assay on NCI/ADR-RES ovarian was 92.2%.

`CN(C)C(=O)c1cc(-c2ccc3ncnc(N4CCc5cc(F)c(Cl)cc54)c3c2)cnc1N`: the growth in the assay on SK-MEL-2 melanoma is -86% (active); with EKVX NSCLC, -84.3% (active); with SN12C renal, -9.32% (active); with UO-31 renal, -10.3% (active); in the assay on TK-10 renal, -69.4% (active); with ACHN renal it was 2.02% (active). Moreover, the growth is -76.5% (active) in the assay on CAKI-1 renal; -84.2% (active) in the assay with A498 renal; -20.5% (active) in the assay on CCRF-CEM leukemia; -38.3% (active) in the assay with MOLT-4 leukemia; -57% (active) in the assay with SR leukemia; -34.6% (active) in the assay with RPMI-8226 leukemia. Moreover, the growth in the assay with OVCAR-8 ovarian is -8.58% (active); with OVCAR-5 ovarian it was -15% (active); in the assay with OVCAR-4 ovarian, -17.5% (active); with SK-OV-3 ovarian it was -32.8% (active); in the assay on IGROV1 ovarian it was -62.5% (active); with HS 578T breast, -44.2% (active). Further, in the assay on NCI/ADR-RES ovarian, the growth is -12.5% (active).

`CC(C)(C)C(=O)c1c2c(c3ccc4c5ccccc5ccc4n13)C(=O)c1ccccc1C2=O`: the growth in the assay on SK-MEL-2 melanoma is 104%; in the assay on EKVX NSCLC, 86.2%; in the assay on SN12C renal, 99%; with UO-31 renal it was 67.9%; in the assay on TK-10 renal it was 118%; in the assay with ACHN renal it was 79.2%. Further, the growth is 85.4% in the assay on CAKI-1 renal; 188% in the assay with A498 renal; 99.7% in the assay with CCRF-CEM leukemia; 94.3% with MOLT-4 leukemia; 85.5% in the assay with SR leukemia; 96.6% with RPMI-8226 leukemia. The growth in the assay on OVCAR-8 ovarian is 96.3%; in the assay with OVCAR-5 ovarian, 116%; in the assay on OVCAR-4 ovarian, 71.2%; in the assay with SK-OV-3 ovarian it was 118%; in the assay on OVCAR-3 ovarian it was 94.4%; in the assay with HS 578T breast, 100%. Also, the growth in the assay with NCI/ADR-RES ovarian was 95.5%.

Consider `COc1ccccc1Nc1nnc(-c2c[nH]c3ccccc23)o1`, for which the growth is -13.6% (active) with SK-MEL-2 melanoma; 10.2% in the assay on EKVX NSCLC; 14.5% with SN12C renal; 32.5% in the assay on UO-31 renal; 22.8% with TK-10 renal; 23.1% in the assay with ACHN renal. Moreover, the growth was 22% in the assay with CAKI-1 renal; 81.9% in the assay with A498 renal; 8.16% (active) in the assay on CCRF-CEM leukemia; 1.78% (active) with MOLT-4 leukemia; 1.74% (active) with SR leukemia; -12.4% (active) with RPMI-8226 leukemia. Further, the growth in the assay on OVCAR-8 ovarian was 11.8%; in the assay on OVCAR-5 ovarian, 32.1%; with OVCAR-4 ovarian, 64.3%; in the assay with SK-OV-3 ovarian, 15.4%; in the assay with IGROV1 ovarian it was 16.8%; in the assay with HS 578T breast, 9.82% (active). Moreover, the growth in the assay with NCI/ADR-RES ovarian was -35.9% (active).

As for `C=CC(=O)N1CCN(c2ccc3nc4c(nc3c2C(F)(F)F)C(=O)c2ncccc2C4=O)CC1`, the growth with SK-MEL-2 melanoma is 39.8%; with EKVX NSCLC it was 30.4%; in the assay on SN12C renal, -44% (active); in the assay with UO-31 renal, 35.7%; in the assay on TK-10 renal it was 111%; in the assay with ACHN renal, 28.3%. Further, the growth with CAKI-1 renal was 36%; with A498 renal it was 134%; in the assay with CCRF-CEM leukemia, -17.5% (active); with MOLT-4 leukemia it was -37.8% (active); in the assay with SR leukemia, 33.2%; in the assay on RPMI-8226 leukemia, -20.2% (active). Also, the growth is -9.34% (active) with OVCAR-8 ovarian; 2.97% (active) in the assay on OVCAR-5 ovarian; -96.4% (active) in the assay on OVCAR-4 ovarian; 91.1% in the assay with SK-OV-3 ovarian; -42.6% (active) in the assay on IGROV1 ovarian; -15.3% (active) in the assay with OVCAR-3 ovarian. The growth with HS 578T breast was 75.8%; in the assay on NCI/ADR-RES ovarian, 47.5%.

These data come from PubChem BioAssay (NCI).
